Assay results taken from PubChem BioAssay (Tox21).
Results filed as inconclusive are left out. Activity calls are given as the source filed them. The call rests on the fitted dose curve; in most records, active means well fitted cell-killing curve with a large enough effect in the repeat runs; inconclusive means weak or mixed curves; inactive means flat fitted curve, though single readings scatter.

Assay: qHTS assay to identify small molecule antagonists of the estrogen related receptor (ERR) signaling pathway - cell viability counter screen (AID 1224818)
Details: ERR reporter cell line viability counter screen; series mostly up to 46.1 µM
Excerpt: National Center for Advancing Translational Sciences [NCATS]
NIH Chemical Genomics Center [NCGC]
U.S. Environmental Protection Agency [EPA]
National Institutes of Environmental Health Sciences [NIEHS]
National Toxicology Program [NTP]
U.S. Food and Drug Administration [FDA]
Estrogen related receptors (ERRs), the first orphan nuclear receptors discovered, play an important role in the control of cellular energy metabolism. ERRs are required for high-energy production in response to the environmental challenges. ERR-alpha was also identified as an adverse marker for breast cancer progression; ERR-alpha-positive tumors have a poor prognosis. To screen and to identify environmental compounds that perturb the ERR signaling pathways could provide valuable information for potential therapeutic or preventive measures in the treatment of metabolic disease. To differentiate true ERR antagonists or agonist from cytotoxic substances, the assay is multiplexed with cell viability assay.
Tox21 Assay Protocol Summary:
The ERR cells were dispensed at 2,000 cells/5 ul/well in 1536-well white plates using a Multidrop dispenser. After the assay plates were incubated at a 37 C/5% CO2 incubator for 6 hours, 23 nL of compounds dissolved in DMSO, positive and negative controls or DMSO only was transferred to the assay plate by a pin tool. The plates were incubated at 37 C for 17.5 hours. 1 ul/well of CellTiter-Fluor reagent was added into the assay plates using a Flying Reagent Dispenser. After 30 min incubation at 37 C/5% CO2, the fluorescence intensity in the plates was measured using a ViewLux plate reader.

Row | Compound | outcome
1 | NC(N)=NCCC[C@H](N)C(=O)O | inactive
2 | CC(=O)c1ccc2c(c1)N(CCCN(C)C)c1ccccc1S2 | inactive
3 | OC(CN1CCC(Cc2ccc(F)cc2)CC1)c1ccc(Cl)cc1 (centres undefined) | inactive
4 | COc1cc2nc(N(C)CCCNC(=O)C3CCCO3)nc(N)c2cc1OC (centres undefined) | inactive
5 | Clc1ccc(Cn2c(CN3CCCC3)nc3ccccc32)cc1 | inactive
6 | CCCNCC(O)COc1ccccc1C(=O)CCc1ccccc1 (centres undefined) | inactive
7 | CCCCc1ncc(/C=C(\Cc2cccs2)C(=O)O)n1Cc1ccc(C(=O)O)cc1 | inactive
8 | C[N+](C)(C)CCOC(=O)CCC(=O)OCC[N+](C)(C)C | inactive
9 | CN(C)CCCN1c2ccccc2Sc2ccccc21 | inactive
10 | CNCCCN1c2ccccc2CCc2ccccc21 | inactive
11 | C#CCN(C)CCCOc1ccc(Cl)cc1Cl | inactive
12 | c1ccc(-c2ccccn2)nc1 | inactive
13 | CCOC(=O)C1=C[C@]2(CC)CCCN3CCc4c(n1c1ccccc41)[C@@H]32 | inactive
14 | CCCn1cnc2c1c(=O)n(CCCCC(C)=O)c(=O)n2C | inactive
